The supplement of paper PMC10849652
About 7,900 targets were measured; listed, in parts, are those with a hit and a random draw of the rest. About 0.6% of all pairs of compound and target were hits.

Legend:
Assay in all cases: log2 fold change, soluble protein after heating vs DMSO (PISA); higher = thermal stabilisation; K562 cells, 10 uM, 30 min; active = over 0.2 and 3.5 SD of the protein, either way, in both replicates (recomputed)
[1] = compound: CC1=C(C=C(C=C1)NC(=O)C2=CC(=CC=C2)C(C)(C)C#N)NC3=CC4=C(C=C3)N=CN(C4=O)C
Procedure, shortened: (§1)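 Values are thermal stability changes relative to control samples and are taken from duplicates. They are stated as log2 fold changes. Before quantification by TMTpro 16plex LC-MS/MS with equalised channel sums, K562 cells at 2×10^6 cells/mL were treated with 10 μM compound for 30 min, heated in aliquots for 3 min across 48°C-58°C, pooled, extracted in PBS with 0.5% NP-40 at 4°C, and centrifuged at 21,000xg for 90 min to give the soluble supernatant.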

[2] = compound: CC1=C(C=C(C=C1)NC(=O)C2=CC(=CC=C2)N(C)C)NC(=O)C3=CC=C(C=C3)O
Procedure, shortened: as §1

[3] = compound: CC1=CC=C(C=C1)SC2=C3C=C(SC3=CN=C2)C(=O)N
Procedure, shortened: as §1

[4] = compound: CC1=NC(=CC=C1)C2=C(N=C(N2)C(C)(C)C)C3=CC4=NC=CN=C4C=C3
Procedure, shortened: as §1

Nexturastat A = compound: CCCCN(Cc1ccc(C(=O)NO)cc1)C(=O)Nc1ccccc1 [Nexturastat A]
Procedure, shortened: as §1

vemurafenib = compound: CCCS(=O)(=O)Nc1ccc(F)c(C(=O)c2c[nH]c3ncc(-c4ccc(Cl)cc4)cc23)c1F [vemurafenib]
Procedure, shortened: as §1

[5] = compound: CCCS(=O)(=O)Nc1ccc(F)c(C(=O)c2c[nH]c3ncc(Cl)cc23)c1F
Procedure, shortened: as §1

[6] = compound: CCCc1cc(C)[nH]c(=O)c1CNC(=O)c1cc(-c2ccnc(N3CCN(C)CC3)c2)cc2c1cnn2C(C)C
Procedure, shortened: as §1

givinostat = compound: CCN(CC)Cc1ccc2cc(COC(=O)Nc3ccc(C(=O)NO)cc3)ccc2c1 [givinostat]
Procedure, shortened: as §1

barasertib = compound: CCN(CCCOc1ccc2c(Nc3cc(CC(=O)Nc4cccc(F)c4)[nH]n3)ncnc2c1)CCOP(=O)(O)O [barasertib]
Procedure, shortened: as §1

[7] = compound: CC[C@@H]1C(=O)N(C)c2cnc(Nc3ccc(C(=O)NC4CCN(C)CC4)cc3OC)nc2N1C1CCCC1
Procedure, shortened: as §1

volasertib = compound: CC[C@@H]1C(=O)N(C)c2cnc(Nc3ccc(C(=O)N[C@H]4CC[C@H](N5CCN(CC6CC6)CC5)CC4)cc3OC)nc2N1C(C)C [volasertib]
Procedure, shortened: as §1

[8] = compound: CC[C@H](C)N1C=C(C2=C(C=C(C=C21)C3=CN=C(C=C3)N4CCNCC4)C(=O)NCC5=C(C=C(NC5=O)C)C)C
Procedure, shortened: as §1

epoxomicin = compound: CC[C@H](C)[C@@H](C(=O)N[C@@H]([C@@H](C)O)C(=O)N[C@@H](CC(C)C)C(=O)[C@]1(CO1)C)NC(=O)[C@H]([C@@H](C)CC)N(C)C(=O)C [epoxomicin]
Procedure, shortened: as §1

[9] = compound: CCn1c(C(=O)N(C2CC2)C2CC2)cc2c3c(ncn3C)c(Nc3cc(C)n(C)n3)nc21
Procedure, shortened: as §1

[10] = compound: CCn1cc(-c2ccnc3[nH]c(-c4cccc(CN(C)C)c4)cc23)c(-c2ccc(NC(=O)N(C)C)cc2)n1
Procedure, shortened: as §1

[11] = compound: CN(C)CC(=O)Nc1ccc2[nH]c(=O)c3ccccc3c2c1
Procedure, shortened: as §1

rosiglitazone = compound: CN(CCOC1=CC=C(C=C1)C[C@H]2C(=O)NC(=O)S2)C3=CC=CC=N3 (racemic) [rosiglitazone]
Procedure, shortened: as §1

[12] = compound: CN1C2=C(C3=C1C(=O)N(N=C3)CC4=CC(=CC=C4)N)SC(=C2)S(=O)C
Procedure, shortened: as §1

[13] = compound: CN1CCC(CNc2ccc3ncc(-c4cccc(OC(F)(F)F)c4)n3n2)CC1
Procedure, shortened: as §1

Measured: log2 fold change

GALNT11 (UniProt Q8NCW6)
inactive: [1] 0.011 | [2] 0.049 | [3] -0.024 | [4] -0.041 | Nexturastat A -0.032 | vemurafenib 0.009 | [5] -0.035 | [6] -0.002 | givinostat 0.027 | barasertib 0.118 | [7] 0.057 | [8] 0.014 | epoxomicin -0.002 | [9] -0.038 | [10] 0.015 | [11] -0.079 | rosiglitazone 0.176 | [12] 0.013 | [13] -0.009
active: volasertib -0.223

GYS1 (UniProt P13807)
inactive: [1] 0.057 | [2] -0.04 | [3] -0.068 | [4] -0.13 | Nexturastat A 0.515 | vemurafenib 0.052 | [5] -0.01 | [6] 0.091 | givinostat 0.108 | barasertib -0.033 | [7] 0.229 | volasertib 0.224 | [8] 0.059 | epoxomicin -0.034 | [9] 0.069 | [10] 0.139 | [11] 0.029 | rosiglitazone -0.1 | [12] 0.364 | [13] 0.123

HIST2H3A (UniProt Q71DI3)
inactive: [1] -0.1 | [2] -0.004 | [3] -0.119 | [4] -0.056 | vemurafenib -0.203 | [5] 0.592 | [6] 0.037 | givinostat 0.321 | barasertib -0.148 | [7] -0.206 | volasertib 0.111 | [8] -0.023 | epoxomicin -0.003 | [9] -0.185 | [10] 0.315 | [11] -0.124 | rosiglitazone 0.011 | [12] 0.56 | [13] 0.09
active: Nexturastat A 0.921

FANCI (UniProt Q9NVI1)
inactive: [1] 0.012 | [2] 0.018 | [3] 0.01 | [4] 0.046 | Nexturastat A -0.054 | vemurafenib 0.016 | [5] 0.087 | [6] 0.009 | givinostat 0.043 | barasertib 0.029 | volasertib -0.159 | [8] 0.127 | epoxomicin -0.077 | [9] -0.022 | [10] -0.093 | [11] 0.072 | rosiglitazone 0.066 | [12] -0.013 | [13] -0.188
active: [7] -0.277

GNS (UniProt P15586)
Sequence of UniProt P15586 (P15586 whole entry, looked up): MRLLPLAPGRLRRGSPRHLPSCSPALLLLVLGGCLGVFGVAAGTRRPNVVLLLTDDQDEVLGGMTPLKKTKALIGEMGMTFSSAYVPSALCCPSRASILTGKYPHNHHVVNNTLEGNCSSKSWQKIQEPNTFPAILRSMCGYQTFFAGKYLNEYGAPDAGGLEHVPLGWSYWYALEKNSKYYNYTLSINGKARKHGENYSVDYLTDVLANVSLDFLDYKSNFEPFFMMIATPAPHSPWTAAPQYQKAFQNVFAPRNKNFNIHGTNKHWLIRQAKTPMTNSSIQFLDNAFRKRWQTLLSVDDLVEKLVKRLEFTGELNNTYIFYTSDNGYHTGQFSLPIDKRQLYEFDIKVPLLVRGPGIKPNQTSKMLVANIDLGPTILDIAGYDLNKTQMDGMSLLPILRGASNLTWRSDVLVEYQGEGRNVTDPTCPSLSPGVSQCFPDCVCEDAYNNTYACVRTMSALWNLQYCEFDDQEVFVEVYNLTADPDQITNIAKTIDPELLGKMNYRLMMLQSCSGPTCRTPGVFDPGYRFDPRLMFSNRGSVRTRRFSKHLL
active: [7] -0.272 | [13] -0.408
inactive: [1] -0.021 | [2] 0.112 | [3] 0.044 | [4] 0.026 | Nexturastat A -0.03 | vemurafenib 0.023 | [5] -0.005 | [6] 0.003 | givinostat 0.011 | barasertib -0.004 | volasertib -0.181 | [8] -0.045 | epoxomicin -0.012 | [9] 0.018 | [10] -0.003 | [11] -0.007 | rosiglitazone -0.005 | [12] -0.016

GEMIN5 (UniProt Q8TEQ6)
Sequence of UniProt Q8TEQ6 (Q8TEQ6 whole entry, looked up): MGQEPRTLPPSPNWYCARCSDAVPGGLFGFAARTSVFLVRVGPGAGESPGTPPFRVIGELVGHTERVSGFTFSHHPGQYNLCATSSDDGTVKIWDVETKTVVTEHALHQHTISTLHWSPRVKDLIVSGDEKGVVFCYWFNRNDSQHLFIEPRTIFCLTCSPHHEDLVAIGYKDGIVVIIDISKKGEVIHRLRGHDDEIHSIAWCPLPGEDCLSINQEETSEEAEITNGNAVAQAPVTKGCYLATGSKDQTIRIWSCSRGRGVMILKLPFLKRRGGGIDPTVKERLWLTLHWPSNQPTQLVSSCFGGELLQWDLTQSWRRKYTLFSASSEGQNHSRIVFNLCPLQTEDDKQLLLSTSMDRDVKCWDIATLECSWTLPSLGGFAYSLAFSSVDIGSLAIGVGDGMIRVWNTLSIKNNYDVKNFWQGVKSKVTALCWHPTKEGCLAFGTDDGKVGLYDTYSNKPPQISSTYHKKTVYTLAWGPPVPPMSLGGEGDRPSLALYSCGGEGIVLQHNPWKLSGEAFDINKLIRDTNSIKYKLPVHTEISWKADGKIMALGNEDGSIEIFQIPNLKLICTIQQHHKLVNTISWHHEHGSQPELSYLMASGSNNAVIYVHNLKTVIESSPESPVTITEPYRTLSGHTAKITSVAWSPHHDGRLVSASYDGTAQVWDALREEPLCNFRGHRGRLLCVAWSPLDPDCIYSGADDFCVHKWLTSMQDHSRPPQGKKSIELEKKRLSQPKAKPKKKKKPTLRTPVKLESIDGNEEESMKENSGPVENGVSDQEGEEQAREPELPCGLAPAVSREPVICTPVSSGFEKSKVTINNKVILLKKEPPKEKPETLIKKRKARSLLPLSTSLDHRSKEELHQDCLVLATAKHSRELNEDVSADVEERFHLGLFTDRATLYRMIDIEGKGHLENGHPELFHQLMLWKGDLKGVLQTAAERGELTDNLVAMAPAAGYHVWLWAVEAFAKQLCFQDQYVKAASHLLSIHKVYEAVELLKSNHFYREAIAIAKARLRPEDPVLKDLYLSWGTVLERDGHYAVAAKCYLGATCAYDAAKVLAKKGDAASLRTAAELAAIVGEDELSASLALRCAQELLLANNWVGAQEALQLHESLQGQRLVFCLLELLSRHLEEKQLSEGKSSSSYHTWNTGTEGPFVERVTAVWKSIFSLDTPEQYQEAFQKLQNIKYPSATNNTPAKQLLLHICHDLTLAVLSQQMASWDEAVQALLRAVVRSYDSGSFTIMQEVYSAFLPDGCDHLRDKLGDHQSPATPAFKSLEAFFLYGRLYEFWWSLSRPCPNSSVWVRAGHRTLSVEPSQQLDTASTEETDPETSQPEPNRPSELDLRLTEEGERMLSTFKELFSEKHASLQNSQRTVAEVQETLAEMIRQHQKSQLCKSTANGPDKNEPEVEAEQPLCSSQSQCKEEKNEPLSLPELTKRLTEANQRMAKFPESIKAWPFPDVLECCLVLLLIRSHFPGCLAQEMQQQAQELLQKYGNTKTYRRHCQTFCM
inactive: [1] 0.035 | [2] -0.038 | [3] 0.009 | [4] -0.013 | Nexturastat A -0.004 | vemurafenib 0.015 | [5] 0.093 | [6] 0.018 | givinostat -0.1 | barasertib 0.019 | [7] -0.122 | [8] 0.034 | epoxomicin -0.014 | [9] -0.007 | [10] 0.042 | [11] 0.015 | rosiglitazone 0.046 | [12] 0.019 | [13] -0.094
active: volasertib -0.438

FNTA (UniProt P49354)
inactive: [1] -0.035 | [2] -0.009 | [3] 0.048 | [4] -0.011 | Nexturastat A -0.063 | vemurafenib -0.045 | [5] -0.047 | [6] 0.007 | givinostat -0.052 | barasertib 0.007 | [7] 0.123 | [8] 0.006 | epoxomicin 0.019 | [9] 0.032 | [10] -0.074 | [11] 0.012 | rosiglitazone 0.036 | [12] -0.03 | [13] 0.015
active: volasertib 0.362

GINS2 (UniProt Q9Y248)
inactive: [1] 0.136 | [2] -0.168 | [3] 0.099 | [4] 0.147 | Nexturastat A 0.174 | vemurafenib 0.102 | [5] 0.029 | [6] 0.021 | givinostat -0.038 | barasertib 0.053 | [7] -0.011 | volasertib -0.07 | [8] 0.171 | epoxomicin 0.014 | [9] 0.008 | [10] -0.135 | [11] 0.06 | rosiglitazone 0.058 | [12] 0.064 | [13] 0.062

HMGN1 (UniProt P05114)
Sequence of UniProt P05114 (P05114 whole entry, looked up): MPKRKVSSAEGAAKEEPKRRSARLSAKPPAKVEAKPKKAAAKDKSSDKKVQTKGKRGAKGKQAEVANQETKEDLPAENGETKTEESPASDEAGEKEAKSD
inactive: [1] 0.056 | [2] 0.027 | [3] -0.048 | [4] 0.078 | Nexturastat A -0.017 | vemurafenib 0.004 | [5] -0.064 | [6] -0.033 | givinostat -0.119 | barasertib -0.06 | [7] 0.054 | volasertib 0.141 | [8] -0.044 | epoxomicin -0.008 | [9] 0.063 | [10] 0.045 | [11] -0.094 | rosiglitazone -0.027 | [12] 0.039 | [13] 0.101

GTF2A2 (UniProt P52657)
Sequence of UniProt P52657 (P52657 whole entry, looked up): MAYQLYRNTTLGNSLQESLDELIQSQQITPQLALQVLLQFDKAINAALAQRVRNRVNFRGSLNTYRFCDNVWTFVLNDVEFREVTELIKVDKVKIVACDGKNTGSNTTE
inactive: [1] 0.009 | [2] -0.029 | [3] 0.052 | [4] 0.03 | Nexturastat A -0.091 | vemurafenib -0.083 | [5] -0.017 | [6] -0.053 | givinostat -0.044 | barasertib 0.007 | [7] 0.053 | volasertib 0.097 | [8] -0.07 | epoxomicin 0.036 | [9] 0.03 | [10] 0.025 | [11] -0.03 | rosiglitazone 0.003 | [12] -0.046 | [13] -0.031

HADHA (UniProt P40939)
Sequence of UniProt P40939 (P40939 whole entry, looked up): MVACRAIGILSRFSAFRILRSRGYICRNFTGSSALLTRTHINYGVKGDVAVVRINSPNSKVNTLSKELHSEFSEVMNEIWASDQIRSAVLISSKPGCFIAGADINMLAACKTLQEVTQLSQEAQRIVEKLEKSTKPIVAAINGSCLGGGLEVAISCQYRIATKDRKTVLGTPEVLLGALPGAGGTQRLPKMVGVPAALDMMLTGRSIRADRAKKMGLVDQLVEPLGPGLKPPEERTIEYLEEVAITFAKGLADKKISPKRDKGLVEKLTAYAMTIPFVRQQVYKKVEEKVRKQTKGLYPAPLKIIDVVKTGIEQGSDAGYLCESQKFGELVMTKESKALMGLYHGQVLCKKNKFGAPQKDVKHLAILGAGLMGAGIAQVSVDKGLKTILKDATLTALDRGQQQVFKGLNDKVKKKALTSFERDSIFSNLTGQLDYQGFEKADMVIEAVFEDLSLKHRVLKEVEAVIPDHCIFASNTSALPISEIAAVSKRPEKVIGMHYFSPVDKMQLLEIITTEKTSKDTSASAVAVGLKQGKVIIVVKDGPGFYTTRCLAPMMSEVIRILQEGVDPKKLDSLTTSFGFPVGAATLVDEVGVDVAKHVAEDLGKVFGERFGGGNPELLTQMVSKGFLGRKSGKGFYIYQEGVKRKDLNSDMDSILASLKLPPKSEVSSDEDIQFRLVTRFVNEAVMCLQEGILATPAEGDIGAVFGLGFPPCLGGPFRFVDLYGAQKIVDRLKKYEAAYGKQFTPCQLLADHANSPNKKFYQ
inactive: [1] 0.307 | [2] -0.203 | [3] 0 | [4] -0.022 | Nexturastat A -0.1 | vemurafenib -0.017 | [5] -0.006 | [6] 0.1 | givinostat 0.044 | barasertib -0.013 | [7] 0.03 | volasertib 0.469 | [8] 0.107 | epoxomicin 0.055 | [9] 0.231 | [10] -0.233 | [11] 0.023 | rosiglitazone -0.019 | [12] -0.053 | [13] -0.334

HAT1 (UniProt O14929)
Sequence of UniProt O14929 (O14929 whole entry, looked up): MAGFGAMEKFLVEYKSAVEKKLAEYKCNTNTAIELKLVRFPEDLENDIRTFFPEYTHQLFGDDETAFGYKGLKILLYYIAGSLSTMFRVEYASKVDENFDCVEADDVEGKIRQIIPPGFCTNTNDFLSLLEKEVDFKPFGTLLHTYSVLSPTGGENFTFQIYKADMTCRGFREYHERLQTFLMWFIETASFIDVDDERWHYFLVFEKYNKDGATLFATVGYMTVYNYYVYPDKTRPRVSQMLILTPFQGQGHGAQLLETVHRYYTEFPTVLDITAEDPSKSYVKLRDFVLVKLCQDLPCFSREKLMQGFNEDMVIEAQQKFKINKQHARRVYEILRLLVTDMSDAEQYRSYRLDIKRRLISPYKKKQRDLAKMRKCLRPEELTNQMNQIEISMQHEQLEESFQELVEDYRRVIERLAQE
active: volasertib -0.313
inactive: [1] 0.042 | [2] -0.037 | [3] 0.008 | [4] 0.095 | Nexturastat A -0.034 | vemurafenib 0.087 | [5] 0.013 | [6] 0.007 | givinostat 0.005 | barasertib 0.025 | [7] -0.185 | [8] 0.02 | epoxomicin 0.035 | [9] 0.014 | [10] -0.057 | [11] -0.007 | rosiglitazone 0.049 | [12] -0.081 | [13] 0.026

HK2 (UniProt P52789)
Sequence of UniProt P52789 (P52789 whole entry, looked up): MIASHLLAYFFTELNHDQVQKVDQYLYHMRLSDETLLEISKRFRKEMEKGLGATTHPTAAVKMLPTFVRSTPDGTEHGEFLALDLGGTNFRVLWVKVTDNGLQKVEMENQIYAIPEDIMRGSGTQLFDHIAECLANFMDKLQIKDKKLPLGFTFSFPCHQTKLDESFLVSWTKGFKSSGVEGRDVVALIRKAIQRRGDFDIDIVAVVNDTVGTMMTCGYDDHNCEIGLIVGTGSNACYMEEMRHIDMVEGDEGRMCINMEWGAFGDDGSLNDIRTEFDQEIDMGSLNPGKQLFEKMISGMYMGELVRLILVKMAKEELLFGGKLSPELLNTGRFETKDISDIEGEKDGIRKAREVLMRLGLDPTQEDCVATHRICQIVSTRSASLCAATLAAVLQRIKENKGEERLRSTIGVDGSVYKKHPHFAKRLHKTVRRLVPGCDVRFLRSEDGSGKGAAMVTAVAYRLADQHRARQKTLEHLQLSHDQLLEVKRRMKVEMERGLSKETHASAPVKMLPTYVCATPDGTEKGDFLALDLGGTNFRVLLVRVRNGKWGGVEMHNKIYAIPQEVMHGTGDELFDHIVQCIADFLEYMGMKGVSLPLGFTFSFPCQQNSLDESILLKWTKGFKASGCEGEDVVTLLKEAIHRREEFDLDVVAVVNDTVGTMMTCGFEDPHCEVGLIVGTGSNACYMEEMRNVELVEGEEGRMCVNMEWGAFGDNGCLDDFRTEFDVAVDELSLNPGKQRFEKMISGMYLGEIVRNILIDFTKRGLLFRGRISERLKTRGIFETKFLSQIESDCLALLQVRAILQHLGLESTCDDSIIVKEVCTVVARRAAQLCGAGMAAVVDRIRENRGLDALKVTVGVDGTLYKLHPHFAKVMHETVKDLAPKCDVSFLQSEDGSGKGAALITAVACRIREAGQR
inactive: [2] -0.028 | [3] 0 | [4] 0.019 | Nexturastat A 0.017 | vemurafenib 0.003 | [5] 0.027 | [6] -0.041 | givinostat -0.016 | barasertib 0.051 | [7] -0.156 | [8] 0.086 | epoxomicin 0.049 | [9] -0.127 | [10] 0.016 | [11] -0.001 | rosiglitazone 0.032 | [12] -0.028 | [13] -0.038
active: [1] -0.257 | volasertib -0.813

HLTF (UniProt Q14527)
inactive: [1] 0.04 | [2] -0.014 | [3] -0.056 | [4] 0.038 | Nexturastat A 0.019 | vemurafenib 0.047 | [5] 0.048 | [6] 0.109 | givinostat 0.018 | barasertib 0.007 | [7] -0.063 | volasertib -0.178 | [8] 0.017 | epoxomicin 0.158 | [9] -0.025 | [10] -0.113 | [11] 0.056 | rosiglitazone 0.025 | [12] -0.009 | [13] 0.201

GUSB (UniProt P08236)
Sequence of UniProt P08236 (P08236 whole entry, looked up): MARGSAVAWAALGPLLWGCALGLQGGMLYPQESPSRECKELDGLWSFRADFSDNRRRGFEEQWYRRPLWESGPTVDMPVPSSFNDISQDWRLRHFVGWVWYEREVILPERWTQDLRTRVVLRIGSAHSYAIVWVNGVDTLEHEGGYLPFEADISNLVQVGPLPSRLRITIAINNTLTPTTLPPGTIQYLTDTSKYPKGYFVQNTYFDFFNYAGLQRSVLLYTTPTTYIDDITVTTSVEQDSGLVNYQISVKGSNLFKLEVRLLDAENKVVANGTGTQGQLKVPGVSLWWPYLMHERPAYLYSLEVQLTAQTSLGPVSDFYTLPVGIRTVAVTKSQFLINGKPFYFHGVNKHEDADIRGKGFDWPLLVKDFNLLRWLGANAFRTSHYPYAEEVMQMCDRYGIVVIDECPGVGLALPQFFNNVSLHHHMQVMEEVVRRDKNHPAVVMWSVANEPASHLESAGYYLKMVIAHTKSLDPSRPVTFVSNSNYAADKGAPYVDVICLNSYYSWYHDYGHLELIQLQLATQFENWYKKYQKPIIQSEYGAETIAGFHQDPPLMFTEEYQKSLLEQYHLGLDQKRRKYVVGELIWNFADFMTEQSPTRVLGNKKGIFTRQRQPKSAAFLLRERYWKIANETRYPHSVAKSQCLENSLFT
active: givinostat -0.501
inactive: [1] -0.013 | [2] -0.014 | [3] -0.027 | [4] -0.073 | Nexturastat A 0.277 | vemurafenib 0.06 | [5] 0.03 | [6] -0.038 | barasertib -0.048 | [7] -0.104 | volasertib 0.067 | [8] 0.354 | epoxomicin -0.053 | [9] -0.151 | [10] -0.026 | [11] -0.001 | rosiglitazone -0.041 | [12] -0.028 | [13] 0.001

GALK1 isoform 2 (UniProt P51570)
inactive: [1] 0.244 | [2] 0.004 | [3] 0.144 | [4] 0.02 | Nexturastat A -0.082 | vemurafenib 0.144 | [5] 0.183 | [6] 0.033 | givinostat 0.018 | barasertib -0.007 | [7] -0.03 | volasertib -0.009 | [8] 0.053 | epoxomicin 0.131 | [9] 0.026 | [10] -0.064 | [11] 0.106 | rosiglitazone 0.024 | [12] -0.049 | [13] -0.03
